Common to all, as to format: functional
Test [1] addresses Solute carrier family 2, facilitated glucose transporter member 1 (Homo sapiens) (UniProt P11166). Kind of test: ST_JUDE_LEISH: Cytotoxicity at 2uM final concentration against transgenic Leishmania Mexicana promastigotes LmGLUT1 that are glucose transport deficient and complemented with the human glucose transporter GLUT1. Activity is measured by DNA content using SYBR green in vitro.

In test [2] the target is Hexose transporter 1 (Plasmodium falciparum) (UniProt O97467). Kind of test: ST_JUDE_LEISH: Cytotoxicity at 2uM final concentration against transgenic Leishmania Mexicana promastigotes LmPfHT that are glucose transport deficient and complemented with the Plasmodium falciparum hexose transporter. Activity is measured by DNA content using SYBR green in vitro.
In test [3] the target is Glucose transporter (Leishmania mexicana) (UniProt O61059). Put plainly: ST_JUDE_LEISH: Cytotoxicity at 2uM final concentration against transgenic Leishmania Mexicana promastigotes LmGT2 that are glucose transport deficient and complemented with the L. Mexicana glucose transporter 2. Activity is measured by DNA content using SYBR green in vitro.

The structures appear in SMILES notation.

Solute carrier family 2, facilitated glucose transporter member 1 (Homo sapiens), sequence (P11166 whole entry): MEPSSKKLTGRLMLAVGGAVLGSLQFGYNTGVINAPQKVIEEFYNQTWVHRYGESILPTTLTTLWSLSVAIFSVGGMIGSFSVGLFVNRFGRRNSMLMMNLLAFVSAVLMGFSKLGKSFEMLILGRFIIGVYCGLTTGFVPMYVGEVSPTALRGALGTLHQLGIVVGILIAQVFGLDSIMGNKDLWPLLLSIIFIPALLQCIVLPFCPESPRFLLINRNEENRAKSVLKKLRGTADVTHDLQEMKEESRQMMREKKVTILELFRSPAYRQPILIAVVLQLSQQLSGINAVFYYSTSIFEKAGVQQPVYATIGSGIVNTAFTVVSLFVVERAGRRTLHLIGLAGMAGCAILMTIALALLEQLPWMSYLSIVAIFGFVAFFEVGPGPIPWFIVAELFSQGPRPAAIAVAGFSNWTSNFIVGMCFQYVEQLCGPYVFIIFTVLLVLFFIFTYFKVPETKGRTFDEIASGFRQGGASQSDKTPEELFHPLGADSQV

Take `CC(C)(C)C(=O)Nc1ccccc1Oc1ccc(Cl)cc1`: the inhibition is 5.77% in test [1], 4.21% in test [2] and 5.27% in test [3].
The corresponding values for `CC(C)(C)c1ccc(CNC(=O)c2ccc(-c3nc4cc(C(C)(C)C)ccc4[nH]3)cc2)cc1` are 4.41%, 4.23% and 1.77%.
Consider `Cc1cccc2nc(-c3cccc(-c4ccc(NC(=O)CC5NC(=O)c6ccccc65)cc4)c3)[nH]c12` (stereo not given), for which the values for the inhibition in test [1], in test [2] and in test [3] were 8.73%, 9.29% and 7.01%, respectively.
Taken in the same sequence, the figures for `O=C(NCCc1ccccc1)[C@H](Cc1ccccc1)Nc1ccnc(NCC2CCCCC2)n1` were -0.55%, 2.47% and 0.61%.
On to `CC(=O)COc1c(C2CCN(CCCCNC(=O)c3ccc(-c4ccc(C(F)(F)F)cc4)cc3)CC2)ccc2c1CCCC2`, for which the figures for the inhibition in test [1], in test [2] and in test [3] were 0.29%, 5.93% and 0.59%, respectively.
The corresponding values for `CCCNCc1ccc(-c2ccc(CN(Cc3cccs3)C(=O)C3CCN(C)CC3)cc2)nc1` are 2.14%, 0.83% and -0.89%.
The corresponding values for `CCc1cn2c3c(cc(C(=O)N[C@@H](Cc4ccccc4)[C@H](O)CNC4CCCCC4)cc13)N(CC)S(=O)(=O)CC2` are -0.63%, 0.33% and -3.68%.
Taken in the same sequence, the figures for `Cn1nc(-c2cccc(CN[C@@H]3CCc4ccc(O)cc43)c2)c2cnc(NCCCN3CCCC3)nc21` were 11.2%, 4.83% and 4.3%.
With `FC(F)(F)c1ccc2[nH]c(-c3ccc(-c4ccc(CNCc5ccccc5)cc4)cc3)nc2c1`, the results for the inhibition in test [1], in test [2] and in test [3] were 8.83%, 6.65% and 6.47%, respectively.
Taken in the same sequence, the figures for `FC(F)(F)c1ccc2[nH]c(-c3ccc(-c4cccc(CN5CCN(c6ccncc6)CC5)c4)cc3)nc2c1` were 64.9%, 53.5% and 9.81%.
For `CC1C(c2cccc(Cl)c2)OCC(C)(C)N1C(=O)CCN1CCCCC1` (stereo not given), the inhibition in test [1] is -1.47%; in test [2] it was -0.69%; in test [3] it was -1.56%.
The corresponding values for `CN1CC[C@@H](Oc2cc(NC(=O)Nc3ccc(Cl)c(C(F)(F)F)c3)ccc2Cl)C1` are 0.88%, 0.12% and 0.51%.
Taken in the same sequence, the figures for `O=C(Nc1cccc(C(F)(F)F)c1)c1cccc(S(=O)(=O)NCC2CCCN(CC3CCCCC3)C2)c1` (stereo not given) were -0.44%, 0.12% and -2.09%.
With `CN1CCN(Cc2cc(NC(=O)c3ccc(-c4ccc(Cl)cc4Cl)cc3)ccc2-c2ccccc2)CC1`, the inhibition in test [1] was 6.54%; in test [2] it was 2.47%; in test [3], -0.1%.
The corresponding values for `COc1ccc(NC(=O)[C@H](Cc2ccccc2)Nc2cc(C)nc(NCCc3cccnc3)n2)cc1` are -0.56%, 1.12% and 1.34%.
As for `COc1c(CN2CCCC2)cccc1-c1cc2c(-c3ccc(C(=O)O)c(C(C)C)c3)ccnc2[nH]1`, the figures for the inhibition in test [1], in test [2] and in test [3] were 3%, 2.05% and 2.09%, respectively.
`Cc1nn(-c2ccccc2)nc1C(=O)N(Cc1ccc(-c2ccc(CNCCc3ccc(S(C)(=O)=O)cc3)cn2)cc1)C(C)CN(C)C` (stereo not given): the inhibition in test [1] came to 0.95%; in test [2], 3.63%; in test [3], 3.9%.
For the molecule `CN1CCN(c2ccc(Nc3c(C(N)=O)cnc4cc(-c5ccoc5)ccc34)cc2C(F)(F)F)CC1`, the inhibition was 2.31% in test [1], 2.21% in test [2] and 2.01% in test [3].
For `Cn1ccnc1CNC(=O)c1ccc(-c2cccc(-c3nc4cc(C(F)(F)F)ccc4[nH]3)c2)cc1`, the results for the inhibition in test [1], in test [2] and in test [3] were 1.73%, 0.7% and 0.2%, respectively.
Taken in the same sequence, the figures for `O=C(c1cccs1)N1CCN(c2ccc([N+](=O)[O-])c(NC3CC3)c2)CC1` were 1.35%, 0.57% and 1.6%.
Regarding `CN1CCN(CC(=O)Nc2ccc(-c3ccc(-c4nc5cc(C(F)(F)F)ccc5[nH]4)s3)cc2)CC1`, the inhibition in test [1] was -0.05%; in test [2], 1.22%; in test [3] it was 1.13%.
The corresponding values for `COc1ccc(Nc2ccnc3cc(-c4ccccn4)ccc23)cc1OC` are 1.2%, 0.73% and -0.54%.
The corresponding values for `COc1ccc(OC)c(-c2cccc(-c3cccc(NC(=O)c4ccc([N+](=O)[O-])o4)c3)n2)c1` are 6.43%, 9.55% and 3.3%.
`Cn1nccc1C(=O)NCCNCc1ccc(-c2cccc(-c3nc4ccccc4[nH]3)c2)cc1`: the inhibition is -0.28% in test [1], -0.94% in test [2] and 0.68% in test [3].
With `CCC1(C)N=C(N)N=C(N)N1c1ccccc1` (stereo not given), the inhibition in test [1] is -3.49%; in test [2], 0%; in test [3] it was -3.1%.
As to `CN1CCN(CCCN(Cc2cccc(-c3ccc(CNCc4ccc5c(c4)OCO5)cc3)c2)C(=O)CCC2CCCC2)CC1`, the inhibition in test [1] amounted to 51.2%; in test [2] it was 45.7%; in test [3], 34.4%.
The corresponding values for `Cc1ccc2nc3c(cc(C(=O)NCCc4ccccc4)c(=N)n3CCCOC(C)C)c(=O)n2c1` are -0.01%, 0.31% and -1.76%.
`CC(=O)c1ccc(NC(=O)NNC(=O)c2ccc(CCN3CCC(c4nc(COCC(F)(F)F)c(-c5ccc(F)cc5)o4)CC3)cc2)cc1`: the figures for the inhibition in test [1], in test [2] and in test [3] were 0.31%, 0.69% and -1.37%, respectively.
Taken in the same sequence, the figures for `O=C(Nc1ccc(-c2nc3ccccc3[nH]2)cc1)c1cnc(Cl)c(Cl)c1` were 0.44%, -0.34% and 2.62%.
Regarding `O=C(/C=C/c1ccc(Cl)c(Cl)c1)NCCCCCN1CCC(NC(=O)Nc2cccc(F)c2)CC1`, the inhibition in test [1] amounted to 2.32%; in test [2] it was 1.97%; in test [3], 2.29%.
Consider `Cc1nnsc1C(=O)Nc1cccc(-c2cccc(-c3nc4ccccc4[nH]3)c2)c1`, for which the inhibition was -1.84% in test [1], 0.03% in test [2] and -2.07% in test [3].
Turning to `CN(C)c1ccc(CN2CCC(CNC(=O)c3cc(-c4ccccc4F)cs3)C2)cc1` (stereo not given), the inhibition in test [1] came to 1.96%; in test [2], 1.98%; in test [3], 2.12%.
Taken in the same sequence, the figures for `CNc1ccc(CNCc2ccc(-c3ccc(-c4nc5cc(C(F)(F)F)ccc5[nH]4)cc3)cc2)cc1` were 0.54%, -1.86% and 9.71%.
Take `COc1cccc(C=NNc2cc(C)nc3c(OC)cccc23)c1`: the inhibition in test [1] was found to be 3.12%; in test [2] it was 1.32%; in test [3], 0.35%.
In the case of `CCc1c(CCNCCCCCCNCCc2ccc(Br)cc2)ccc(OC)c1OC`, the values for the inhibition in test [1], in test [2] and in test [3] were 36.3%, 10.9% and 103%, respectively.

As a reminder, the inhibition is the change of the read-out against control, counted positive when it falls.

(Values after ChEMBL document CHEMBL3433997, “St. Jude Leishmania screening dataset” (2016).)
